# Compound activity from PubChem.
# Pf growth 48h: Primary qHTS for delayed death inhibitors of the malarial parasite plastid, 48 hour incubation. P. falciparum luciferase growth in erythrocytes, 48 h. Potency, µM (series often up to 28.7 µM), inactives show at the highest dose activity change, negative = inhibition, most hits filed as inhibitors. 310,000 tested, 5.9% active. AID 504832, 2011; also: potency is read from the fitted curve at half-maximal effect; % is scaled to controls: 0 for no effect and ±100 for the full control effect
#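 Firefly luciferase activity from engineered P. falciparum reports growth; inhibitors lower the luminescent signal. Cultures contained 2% hematocrit erythrocytes at 0.1% final parasitemia.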
# LmPK inh: qHTS Assay for Inhibitors of Leishmania Mexicana Pyruvate Kinase (LmPK). Q27686. purified LmPK, Kinase-Glo ATP luminescence, 1 h. Potency, µM (series often up to 57.5 µM), without a hit: at the highest dose activity change, negative = inhibition, most hits filed as inhibitors. 290,000 tested, 0.37% active. AID 1721, 2009; also: potency is read from the fitted curve at half-maximal effect; % is scaled to controls: 0 for no effect and ±100 for the full control effect
# Target sequence (Q27686 whole entry, looked up): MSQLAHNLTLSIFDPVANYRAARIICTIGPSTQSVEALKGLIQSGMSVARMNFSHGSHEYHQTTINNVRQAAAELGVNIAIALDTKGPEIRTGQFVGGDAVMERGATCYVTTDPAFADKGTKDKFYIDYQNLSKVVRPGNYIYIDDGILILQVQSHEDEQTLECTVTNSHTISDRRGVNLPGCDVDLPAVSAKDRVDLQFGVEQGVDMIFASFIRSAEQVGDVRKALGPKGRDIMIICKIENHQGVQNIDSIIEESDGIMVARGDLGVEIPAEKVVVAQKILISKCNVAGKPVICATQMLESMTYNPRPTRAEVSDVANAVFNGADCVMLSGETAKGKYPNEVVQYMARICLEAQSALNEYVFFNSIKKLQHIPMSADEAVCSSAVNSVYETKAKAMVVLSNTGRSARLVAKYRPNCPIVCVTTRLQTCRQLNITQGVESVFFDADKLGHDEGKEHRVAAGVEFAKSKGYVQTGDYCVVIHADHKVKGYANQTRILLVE
#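 Purified LmPK (0.1 nM) converted ADP (0.1 mM) to ATP with PEP (0.5 mM) in imidazole buffer pH 7.2 with KCl and MgCl2, 1 h at room temperature. ATP was read by Kinase-Glo luminescence; data normalized to uninhibited and no-enzyme controls.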
# Shiga toxin inh: A qHTS for Small Molecule Inhibitors of Shiga Toxin | inhibition, % at 38.7 µM | AID 2315, 2010 | Vero cells, Shiga toxin protein synthesis inhibition reporter | 290,000 tested, 9.2% active; in the data active = inhibition mostly above about 28%, no sharp cut-off; inactive = mostly below about 43%; also: 0% is about no effect
# CHX counter: Cycloheximide Counterscreen for Small Molecule Inhibitors of Shiga Toxin. max response, %. 300,000 tested, 12% active. cell reporter, cycloheximide protein synthesis inhibition counterscreen; in the data active = max response mostly above about 13%, no sharp cut-off; inactive = mostly below about 14%; also: read at 38.3 µM for the half of the compounds with a filed dose; 0% is about no effect
# Pf growth 96h: Primary qHTS for delayed death inhibitors of the malarial parasite plastid, 96 hour incubation. P. falciparum luciferase reporter growth, 96 h. Potency, µM (doses to about 28.7 µM), for the others: at the top dose activity change, negative = inhibition, most hits filed as inhibitors. 320,000 tested, 6.9% active; also: potency is read from the fitted curve at half-maximal effect; % is scaled to controls: 0 for no effect and ±100 for the full control effect
#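 Infected RBCs, 2% Hct / 0.05% parasitemia final; luciferase-reporter P. falciparum; cpd 96 h, 37 C, 5% CO2; luciferase detection reagent; luminescence.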
# Active calls of the source: *; u = inconclusive; x = no result shown; + = active, no number; [ ] = another dose, or the depositor's remark. Sampled rows, rich in hits. Any-hit rate of the full collection: about 22%. Unless noted, calls follow the shape of the dose curve; as a rule, active = well fitted inhibition curve with a large enough effect; inconclusive = small, poorly fitted or top-dose-only effect, or another doubt; inactive = no such curve, though single readings can be large or run the other way.
SMILES,Pf growth 48h,LmPK inh,Shiga toxin inh,CHX counter,Pf growth 96h
O=C(CCC(=O)N1CCOc2ccccc21)NCCc1ccccc1,32.6%,-1.5%,12.3,8.3*,14.7µM*
COc1ccc(-c2ccc(CCC(=O)O)o2)cc1,26.8%,-8.6%,41.0*,25.5*,u
O=C(NCc1ccc(Cl)cc1)C1CCN(S(=O)(=O)c2cccnc2)CC1,-1.3%,-3.6%,3.2,-2.8,u
CCOC(=O)N1CCN(Cc2nc(N)nc(Nc3ccc(Cl)cc3)n2)CC1,7.4%,7.1%,40.0,14.0*,u
COc1ccc(Nc2ncc(C(=O)N3CCN(c4ccc(F)cc4)CC3)c3ccccc23)cc1,u,-1.2%,-18.0,2.2,1.85µM*
C=CCN(CC=C)CCCOc1ccc(Br)cc1Cl,25.9%,1.6%,5.3,15.6,100.5%
COc1cccc(NC(=S)N2CCN(S(C)(=O)=O)CC2)c1,11.7%,-0.4%,-16.4,-1.1,4.15µM*
COc1cc(OC)c(OC)cc1CN1CCSCC1,47.9%,-7.0%,-7.0,-1.3,-29.3%
COc1cccc(OC)c1C(=O)Nc1nnc(-c2ccc(F)cc2)s1,0.0%,0.6%,29.7*,10.4*,u
COc1ccc(-c2c(C#N)c(N)nc3c2CCC3)cc1,u,3.8%,15.2,20.4*,4.1%
Cc1ccc(NC(=O)COCC(=O)Nc2ccc(F)cc2)cc1,5.4%,7.7%,-2.2,1.2,-9.3%
O=C(Cc1nc2ccccc2[nH]c1=O)c1ccccc1,262.1%,-16.9%,68.9*,51.1*,320.0%
O=C(CCCOc1ccccc1)NCCc1ccccc1,116.6%,5.3%,29.3,14.2*,u
CSCCC(NC(=O)COc1ccccc1)C(=O)OCc1ccc([N+](=O)[O-])cc1 (configuration not stated),-15.8%,x,x,x,22.9%
COc1cccc(OCCCCN2CC(C)OC(C)C2)c1 (configuration not stated),x,-4.9%,15.9,-4.1,22.6%
O=C(O)c1cccc(N2CCCC2)c1,5.7%,-0.5%,21.8,-3.2,9.28µM*
Cc1ccc(S(=O)(=O)CCC(=O)NCCN2C(=O)S/C(=C/c3ccc(F)cc3)C2=O)cc1,4.2%,-1.3%,-0.8,15.9*,-0.7%
CN(CCOc1ccccc1)CC(O)COc1ccccc1 (configuration not stated),12.7%,4.8%,-15.3,2.4,29.0%
O=C(N/N=C/c1ccc(Br)cc1)c1ccc(Br)o1,38.6%,-28.4%,65.5*,50.6*,35.7%
CCN(CC)CCC(=O)NN,22.7%,0.9%,9.6,-4.0,55.4%[5.75 µM]
O=C(Cn1cnc2ccccc2c1=O)N1CCN(c2ccccc2)CC1,0.0%,0.5%,-2.4,-0.8,-4.2%
COc1cccc(-c2cc(C(=O)N3CCCCC3C)no2)c1 (configuration not stated),119.5%,-3.3%,104.8*,28.0*,u
CCOC(=O)c1c(-c2ccc(C)o2)csc1NC(=S)NC(=O)c1ccccc1Br,13.1µM*,0.7%,-4.5,-1.1,7.38µM*
O=C(CCCCCNC(=S)Nc1ccccc1)C[N+](=O)[O-],-8.9%,5.5%,-18.3,-2.1,-3.7%
COc1cc2c(cc1OC)/C(=C/C(=O)c1cccc([N+](=O)[O-])c1)NCC2,u,-5.6%,-2.6,-1.4,u
Cc1ccc(-c2noc(-c3ccccc3F)n2)cc1,215.6%,u,108.5*,27.2*,48.6%
Cc1nnc(SC(C)C(=O)Nc2ccc3ccccc3c2)[nH]c1=O (configuration not stated),23.8%,-0.8%,-3.4,-1.6,23.4%
S=C(Nc1ccccc1)Nc1ccc(OCc2ccc(Cl)cc2Cl)cc1,5.86µM*,-0.6%,-20.5,-7.7,u
O=C(OCc1cccc(F)c1)c1cc2ccccc2cc1O,10.6%,2.5%,x,-1.5,u
CC(=O)c1ccc(NC(=O)c2cc(Cl)sc2Cl)cc1,238.4%,-0.8%,31.6*,39.7*,437.5%
